Most compounds without a hit are left out; they make up all but 22% or so of the library.
Shiga toxin inh: A qHTS for Small Molecule Inhibitors of Shiga Toxin | 290,000 tested, 9.2% active | inhibition, % at 38.7 µM | Vero cells, Shiga toxin protein synthesis inhibition reporter; in the data active means inhibition mostly above about 28%, no sharp cut-off; inactive means mostly below about 43%; further: 0% is about no effect
LmPK inh: qHTS Assay for Inhibitors of Leishmania Mexicana Pyruvate Kinase (LmPK); Q27686; purified LmPK, Kinase-Glo ATP luminescence, 1 h; Potency, µM (titrated, usually from 57.5 µM), without a hit: top-dose activity change, negative = inhibition, usual class: inhibitors; 290,000 tested, 0.37% active; AID 1721, 2009; further: potency means the concentration at half of the fitted maximal effect; on the % scale 0 is the no-effect control and ±100 the full control effect
Target sequence (Q27686 whole entry, looked up): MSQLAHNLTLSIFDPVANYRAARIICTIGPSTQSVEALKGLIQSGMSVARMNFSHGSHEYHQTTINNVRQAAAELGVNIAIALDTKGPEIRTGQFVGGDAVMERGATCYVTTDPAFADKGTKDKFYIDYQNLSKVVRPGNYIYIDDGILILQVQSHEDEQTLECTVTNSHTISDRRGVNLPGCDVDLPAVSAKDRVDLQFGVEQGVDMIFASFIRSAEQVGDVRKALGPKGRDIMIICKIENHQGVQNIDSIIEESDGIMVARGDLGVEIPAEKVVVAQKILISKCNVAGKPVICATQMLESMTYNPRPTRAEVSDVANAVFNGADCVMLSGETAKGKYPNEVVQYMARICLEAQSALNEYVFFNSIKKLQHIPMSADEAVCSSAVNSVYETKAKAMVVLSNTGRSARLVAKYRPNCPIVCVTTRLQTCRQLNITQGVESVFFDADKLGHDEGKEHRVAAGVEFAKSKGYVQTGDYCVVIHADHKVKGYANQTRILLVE
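ATP generated from ADP (0.1 mM) and PEP (0.5 mM) by 0.1 nM LmPK over 1 h at room temperature (pH 7.2 imidazole buffer) was detected by coupled luciferase luminescence. Values were normalized to uninhibited and no-enzyme wells.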
Pf growth 48h: Primary qHTS for delayed death inhibitors of the malarial parasite plastid, 48 hour incubation; P. falciparum luciferase growth in erythrocytes, 48 h; Potency, µM (highest dose often 28.7 µM), for inactives: at the highest dose activity change, negative = inhibition, usual class: inhibitors; 310,000 tested, 5.9% active; AID 504832, 2011; further: potency means the concentration at half of the fitted maximal effect; on the % scale 0 is the no-effect control and ±100 the full control effect
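Firefly luciferase activity from engineered P. falciparum reports growth; inhibitors lower the luminescent signal. Cultures contained 2% hematocrit erythrocytes at 0.1% final parasitemia.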
Pf growth 96h: Primary qHTS for delayed death inhibitors of the malarial parasite plastid, 96 hour incubation; P. falciparum luciferase reporter growth, 96 h; Potency, µM (doses to about 28.7 µM), for the others: top-dose activity change, negative = inhibition, hits mostly inhibitors; 320,000 tested, 6.9% active; AID 504834, 2011; further: potency means the concentration at half of the fitted maximal effect; on the % scale 0 is the no-effect control and ±100 the full control effect
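Readout is luminescence from an integrated firefly luciferase in P. falciparum. Red cells, 2% hematocrit and 0.05% parasitemia final, were cultured with compound through two parasite generations (96 hours) at 37 C, 5% CO2.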
Cycloheximide cs: Cycloheximide Counterscreen for Small Molecule Inhibitors of Shiga Toxin | cell reporter, cycloheximide protein synthesis inhibition counterscreen | max response, % | 300,000 tested, 12% active | AID 2314, 2010; in the data active means max response mostly above about 13%, no sharp cut-off; inactive means mostly below about 14%; further: read at 38.3 µM for the half of the compounds with a filed dose; 0% is about no effect
Numbers without * were called inactive. Unless noted, the call rests on the fitted dose curve; in most records, active means well fitted inhibition curve with a large enough effect; inconclusive means small, poorly fitted or top-dose-only effect, or another doubt; inactive means no such curve, though single readings can be large or run the other way.

What do the screens show for `O=C(c1cc(COc2ccc3ncccc3c2)on1)N1CCCC(O)C1` (stereo not given)?
Shiga toxin inh: 10.4; LmPK inh: -15.6%; Pf growth 48h: 48.6%; Pf growth 96h: inconclusive; Cycloheximide cs: 2.5

How did COc1ccc(/C=C/c2onc(C)c2S(=O)(=O)N2CCC(C(=O)N3CCCCCC3)CC2)cc1 do in these assays?
Shiga toxin inh: 1.7; LmPK inh: 4.6%; Pf growth 48h: 4.15µM*; Pf growth 96h: inconclusive; Cycloheximide cs: 6.2

How did COc1ccc(Cn2c3nc4ccccc4nc3c3c(=O)n(Cc4ccco4)cnc32)cc1 do in these assays?
Shiga toxin inh: 32.5; LmPK inh: -5.2%; Pf growth 48h: 9.28µM*; Pf growth 96h: 1.0%; Cycloheximide cs: 10.5

How did Cc1cccc(NC(=O)COC(=O)c2cc3ccccc3oc2=O)c1 do in these assays?
Shiga toxin inh: 32.6; LmPK inh: 4.1%; Pf growth 48h: 2.5%; Pf growth 96h: 33.1%; Cycloheximide cs: 7.7

How did CCC(C(=O)NCC1CCCO1)n1nc(C)c2sc3ccccc3c2c1=O (stereo not given) do in these assays?
Shiga toxin inh: -10.9; LmPK inh: -6.5%; Pf growth 48h: -9.1%; Pf growth 96h: inconclusive; Cycloheximide cs: -6.5

What do the screens show for `C=CCNC(=S)N/N=C/c1ccc(-c2cccc([N+](=O)[O-])c2)o1`?
Shiga toxin inh: 40.5*; LmPK inh: 6.9%; Pf growth 48h: inconclusive; Pf growth 96h: 53.3%; Cycloheximide cs: 15.9*

What do the screens show for `O=C(NCc1ccccc1)c1cc(=O)c2ccccc2o1`?
Shiga toxin inh: -7.2; LmPK inh: 1.3%; Pf growth 48h: inconclusive; Pf growth 96h: 20.1%; Cycloheximide cs: 3.8

What do the screens show for `CCOCc1cnc(C)nc1NCC(=O)c1c(C)[nH]c2ccc(OC)cc12`?
Shiga toxin inh: 7.5; LmPK inh: 7.7%; Pf growth 96h: 0.415µM*; Cycloheximide cs: -3.2

How did O=c1[nH]c(N/N=C\c2ccc(F)cc2)nc2ccccc12 do in these assays?
Shiga toxin inh: 80.2*; LmPK inh: -1.2%; Pf growth 48h: -48.7%; Pf growth 96h: inconclusive; Cycloheximide cs: 34.1*

How did COc1ccc(CCNC(=O)C/C(C)=N/NC(=O)c2cnccn2)cc1 do in these assays?
Shiga toxin inh: 41.4*; LmPK inh: -2.9%; Pf growth 48h: 3.5%; Pf growth 96h: 1.4%; Cycloheximide cs: 35.7*

What do the screens show for `N#Cc1ccc(OCc2ccc(C(=O)O)o2)cc1`?
Shiga toxin inh: 3.8; LmPK inh: 1.0%; Pf growth 48h: 49.2%; Pf growth 96h: 33.7%; Cycloheximide cs: -2.6

How did O=C(c1cc2n(n1)C(C(F)(F)F)CC(c1ccco1)N2)N1CCc2ccccc2C1 (stereo not given) do in these assays?
Shiga toxin inh: -11.4; LmPK inh: 5.6%; Pf growth 48h: inconclusive; Cycloheximide cs: -1.0

What do the screens show for `CCOC(=O)N1CC=C2C(C#N)=C(N)C(C#N)(C#N)[C@H](c3ccccc3OCC)[C@H]2C1`?
Shiga toxin inh: 32.3; LmPK inh: -6.2%; Pf growth 48h: 5.3%; Cycloheximide cs: 12.0

How did COc1ccc(-n2nc3c(N4CCC(C(=O)NCc5ccccc5C)CC4)nnc(C)c3c2C)cc1 do in these assays?
Shiga toxin inh: -5.5; LmPK inh: -5.7%; Pf growth 48h: inconclusive; Pf growth 96h: inconclusive; Cycloheximide cs: -10.6

Results for COc1cc(/C=N/NC(=O)CN2CCCCC2)ccc1OCc1ccccc1 ?
Shiga toxin inh: active; LmPK inh: -2.2%; Pf growth 48h: -2.9%; Pf growth 96h: 3.3%; Cycloheximide cs: 28.5*

How did COc1ccc2nc(SC(C)C(=O)NCC(=O)Nc3ccc(F)c(F)c3F)[nH]c2c1 (stereo not given) do in these assays?
Pf growth 48h: inconclusive; Pf growth 96h: 20.7%

Results for COc1ccccc1Nc1nc2ccc(C)cc2n2cnnc12 ?
Shiga toxin inh: 10.7; LmPK inh: -1.2%; Pf growth 48h: 1.7%; Pf growth 96h: -0.9%; Cycloheximide cs: 11.8

What do the screens show for `O=C(Nc1ccc(Cl)cc1)C1CCCN(c2ncnc3c2nc2n3CCCCC2)C1` (stereo not given)?
Shiga toxin inh: -2.6; LmPK inh: 1.0%; Pf growth 48h: inconclusive; Pf growth 96h: inconclusive; Cycloheximide cs: -2.6

How did COc1ccc(-c2nnc(SCC(=O)Nc3cc(C)on3)o2)cc1 do in these assays?
Shiga toxin inh: 44.0*; LmPK inh: -1.2%; Pf growth 48h: 8.1%; Pf growth 96h: inconclusive; Cycloheximide cs: 32.9*

What do the screens show for `CC(=O)Nc1ccc(Nc2ncnc3c2cnn3-c2ccc(C)cc2C)cc1`?
Shiga toxin inh: 12.8; LmPK inh: 8.7%; Pf growth 48h: -7.4%; Pf growth 96h: 276.3%; Cycloheximide cs: 5.7

What do the screens show for `CN1CCN(NS(=O)(=O)c2ccc(Cl)cc2)CC1`?
Shiga toxin inh: -12.6; LmPK inh: 6.2%; Pf growth 48h: 13.4%; Pf growth 96h: -2.5%; Cycloheximide cs: -0.8

How did COc1cc2cc[n+](Cc3ccc([N+](=O)[O-])cc3)cc2cc1OC do in these assays?
Shiga toxin inh: 3.8; LmPK inh: 1.2%; Pf growth 48h: 4.65µM*; Pf growth 96h: 3.29µM*; Cycloheximide cs: -4.6

How did CCCC(=O)Nc1nnc(-c2ccc3c(c2)OCO3)s1 do in these assays?
Shiga toxin inh: -2.6; LmPK inh: -1.0%; Pf growth 48h: 0.0%; Pf growth 96h: 83.8%; Cycloheximide cs: -0.9

What do the screens show for `O=C(CNc1cccc(S(=O)(=O)N2CCCC2)c1)Nc1cccc(Br)c1`?
Pf growth 48h: 5.22µM*; Pf growth 96h: 4.15µM*

What do the screens show for `O=C(CCC1CCCN(C(=O)c2ccc3[nH]ccc3c2)C1)N1CCN(c2ccccn2)CC1` (stereo not given)?
Shiga toxin inh: 6.5; LmPK inh: 1.6%; Pf growth 48h: inconclusive; Pf growth 96h: 399.7%; Cycloheximide cs: -1.9

Results for Cn1c(=O)[nH]c(=O)c2cc(C(=O)c3cc(F)ccc3O)cnc21 ?
Shiga toxin inh: 6.9; LmPK inh: -4.0%; Pf growth 48h: 0.0%; Pf growth 96h: 1.1%; Cycloheximide cs: -3.1

Results for N#C/C(C(=O)Oc1ccccc1)=C1/Nc2ccccc2-c2ccccc21 ?
Shiga toxin inh: -2.2; LmPK inh: -7.8%; Pf growth 48h: inconclusive; Pf growth 96h: 45.6%; Cycloheximide cs: 5.9

Results for CN(Cc1ccccc1)c1nc2c(c(=O)[nH]c(=O)n2C)n1CCOc1ccccc1 ?
Shiga toxin inh: -10.0; LmPK inh: 7.5%; Pf growth 48h: 9.28µM*; Pf growth 96h: inconclusive; Cycloheximide cs: -3.1

Results for CCCNC(=O)NC(=O)COC(=O)CNS(=O)(=O)/C=C/c1ccccc1 ?
Shiga toxin inh: -8.7; LmPK inh: 7.2%; Pf growth 48h: 21.0%; Pf growth 96h: 23.5%; Cycloheximide cs: -3.1

Results for CCN=c1scc(-c2ccco2)n1/N=C/c1ccc(OC)c(O)c1 ?
Shiga toxin inh: 138.9*; LmPK inh: 0.0%; Pf growth 48h: 16.7%; Pf growth 96h: 119.0%; Cycloheximide cs: 53.9*

Results for CCN(CC(=O)Nc1cc(Cl)ccc1C)C(=O)c1ccc2c(c1)NC(=O)C(C)S2 (stereo not given) ?
Pf growth 48h: inconclusive; Pf growth 96h: -10.3%
